Source: PubChem BioAssay
Sa ugtP lethal: kills S. aureus RN4220 lacking UgtP. S. aureus RN4220 ugtP deletion, OD600 growth, 16 h. growth inhibition, % (test concentration not listed). 330,000 compounds, 0.54% hits. AID 1259309; in the data active means growth inhibition above about 68%;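 further: plate controls were untreated wells for no effect and antibiotic for full effect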
RN4220 kill: S. aureus RN4220 growth inhibition. OD600, 16 h. inhibition, % (no concentration beside the values). 330,000 compounds, 0.33% hits; in the data active means inhibition above about 85%;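 further: plate controls were untreated cells for no effect and reference antibiotic for full effect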
Mtb bLac sens: beta-lactam sensitization of Mtb H37Rv | 330,000 compounds, 0.27% hits | inhibition, % at 25 µM | M. tuberculosis H37Rv growth with meropenem, percent inhibition | AID 434955; call rule not given here;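 further: growth measured after seven days incubation then overnight dye step; 0% = bacteria only wells and 100% = bacteria with antibiotic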
BioA inh: inhibitors of Mycobacterium tuberculosis BioA enzyme | 360,000 compounds, 0.096% hits | inhibition, % at 9.99 µM | purified M. tuberculosis BioA enzyme, plate reader | AID 602481; in the data active means inhibition above about 40%; inconclusive means no clear call, values can overlap the other calls
PfHsp40 rescue: rescue of PfHsp40-mediated yeast toxicity; AID 504582; S. cerevisiae expressing PfHsp40, growth rescue, ATP luminescence; 340,000 compounds, 0.68% hits; growth rescue, % at 12.5 µM; in the data active means growth rescue above about 28%, passing the limit was not always enough; inconclusive means no clear call, values can overlap the other calls;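 further: yeast W303a lacking pdr1 and pdr3 grown in galactose medium; growth measured after three days at 30 °C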
* = called active by the depositor; ? = inconclusive; / = not tested or not shown. Most compounds without a hit are left out; they make up all but 0.9% or so of the library.

SMILES	Sa ugtP lethal	RN4220 kill	Mtb bLac sens	BioA inh	PfHsp40 rescue
CCCOc1ccc(C(=O)NNC(=S)NC(C)=O)cc1	29	60	99	3	52*
O=c1c2ccccc2nc(/C=C/c2ccc([N+](=O)[O-])o2)n1CCCO	99*	114*	100	-3	0
Cc1ccc(OC(=O)C2c3ccccc3Oc3ccccc32)cc1C	90*	-1	96	/	0
O=c1c2c(O)cc(O)cc2oc2c(O)ccc(OC3OC(CO)C(O)C(O)C3O)c12 (stereo not given)	-11	9	/	/	/
CCCCCCCN1CCC(=O)N(C(CO)Cc2ccccc2)CC1 (stereo not given)	8	4	/	/	/
O=[N+]([O-])c1nn(-c2cccc(Cl)c2)n(O)c1=NCc1cccnc1	18	19	?	/	2
C#CCOCCOCCOCCNc1nc(N2CCN(C(=O)CCCCCCCCCCNC(=O)[C@@H](CCSC)n3cc(CCO)nn3)CC2)nc(N2CCN(C(=O)CCCCCCCCCCNC(=O)[C@H](CO)n3cc(CCCCCN)nn3)CC2)n1	/	/	57	-2	85*
Cc1cc(CNC(=O)COC(=O)c2ccc(Cl)c(N)c2)cc(C)c1O	1	0	-8	0	105*
Cc1ccc(N2C(=O)N3C(c4ccc(Cl)cc4)C4C(=O)N(C5CCCCC5)C(=O)C4[C@]3(Cc3ccccc3)C2=O)cc1 (stereo not given in full)	-6	5	/	/	/
CC1(C)SC2C(NC(=O)C(N)c3ccccc3)C(=O)N2C1C(=O)OC1OC(=O)c2ccccc21 (stereo not given)	101*	100*	/	/	/
O=S(=O)(Nc1ccc(N=Nc2ccccc2)cc1)c1ccccc1	-2	-10	-2	/	102*
CC(=O)Nc1cccc(OCc2ccc(F)cc2)c1	12	8	-1	/	70*
COc1ccc2c(c1)OCC1C2N2C(=O)CN(Cc3ccccc3)C(=O)[C@@]2(C)C1c1ccccc1 (stereo not given in full)	4	-4	/	/	/
Cc1nnc(SCC(=O)c2ccc([N+](=O)[O-])cc2)s1	-2	3	-1	/	-1
O=C(CN1CC[n+]2c(-c3cccs3)csc21)c1ccc(-c2ccccc2)cc1	38	73	8	/	401*
Nc1nc(N)c2cc(Sc3ccc4ccccc4c3)ccc2n1	99*	100*	99	4	/
CCOc1cc(/C=C/c2nc3cc(C)c(C)cc3s2)ccc1OCC(=O)N1CCOCC1	-5	9	41	2	1
CCCCCCCCCCCCCCCCn1cc[n+](CC(C)=O)c1	101*	100*	/	/	-1
O=C1c2cc(Cl)ccc2-c2c(O)cc(Cl)cc21	100*	100*	/	-2	-1
CCCCOc1c(Br)cc(C=NO)cc1OCC	100*	0	/	/	/
O=C(CC(=O)c1ccccc1O)c1ccc(F)cc1	90*	84	94	/	0
C[C@H]1CC[C@@]2(C)[C@@H](CC[C@@H]3[C@@H]2CC[C@]2(C)[C@@H](O)CC[C@@H]32)C1	99*	94*	5	-1	1
COC(=O)C1CC2CCC(O)CC2N1Cc1ccc(Cl)cc1 (stereo not given)	1	2	/	/	/
O=C(O)C(=Cc1ccncc1)c1cccc2ccccc12	/	/	/	0	/
NC(=O)C1(NC(=O)C2CC3(CC(c4cccc(NC(=O)C5CCC(=O)N5)c4)=NO3)CN2C(=O)c2cnccn2)CC1 (stereo not given)	-2	1	/	/	/
SMILES	Sa ugtP lethal	RN4220 kill	Mtb bLac sens	BioA inh	PfHsp40 rescue
CCN1/C(=C\C=C\C2=[N+](CC)c3ccccc3C2(C)C)C(C)(C)c2ccccc21	100*	100*	80	-247	121*
CCn1c(SCC(=O)Nc2nc(-c3ccc(C)cc3)cs2)nnc1-c1ccccc1O	37	-8	-2	-2	86*
O=C(O)c1ccc(N/N=C/c2cccc(F)c2)cc1	/	/	17	/	3
CCOC(=O)c1c(-c2ccccc2)nc2cc(C)ccn12	-1	13	13	3	2
Cc1ccc(S(=O)(=O)N2C(c3cccs3)CC=C(C(=O)O)C2c2ccc(F)cc2)cc1 (stereo not given)	21	23	/	/	/
Cc1ccccc1C[n+]1cccc2ccccc21	3	2	-4	1	-1
Fc1ccc(CN2CCC3C=CCc4cccc(c43)C2)cc1 (stereo not given)	3	4	/	/	/
COc1cccc(Oc2cncnc2-c2ccc(OC)cc2O)c1	-5	0	2	1	56*
COc1ccc(NC(=O)Nc2cccc3c2OC(CN(C)S(=O)(=O)c2ccccc2)C(C)CN(C(C)CO)C3=O)cc1 (stereo not given)	8	4	/	/	/
CCc1ccc(NC(=O)CSc2nc(=O)n(CCCN3CCOCC3)c3c2CCCC3)cc1	9	4	-6	3	-1
CC(=O)NC(c1ccc(C)cc1)c1cc([N+](=O)[O-])c2cccnc2c1O (stereo not given)	64	64	11	/	221*
CN1CCN(CCCC(=O)c2ccc(C3CCCC3)cc2)CC1	85*	-3	5	/	0
CC(C)Cn1c(N)c(C(=O)COC(=O)C2CCCCC2)c(=O)n(C)c1=O	2	3	58	/	2
Cc1c(C(=O)NCCSCc2c(F)cccc2Cl)cnn1-c1ccc(F)cc1	-3	-8	-4	9	9
O=C(Nc1cccnc1Cl)c1ccc(Cl)cc1	15	5	-7	0	9
C#CCOCCOCCOCCNc1nc(N2CCN(C(=O)CCCCCCCCCCNC(=O)[C@H](CCCCN)n3cc(C[C@@H](C)CC)nn3)CC2)nc(N2CCN(C(=O)CCCCCCCCCCNC(=O)[C@H](CCCN=C(N)N)n3cc(C[C@@H](C)CC)nn3)CC2)n1	/	/	100	-2	26*
Cc1ccc(NCSc2ccc(Cl)cc2)cc1	6	4	/	0	0
COc1ccc(/C=c2\s/c(=C/C(=O)c3ccc(C)cc3)[nH]c2=O)c(OC)c1	/	/	64	-1	-1
CC[C@@H](O)C[C@H]1CCC[C@@]2(C[C@@H]3OC(=O)/C=C/[C@@](C)(O)[C@@H](O)[C@H](C)[C@@H](O)[C@H](OC4CCC(N(C)C)C(C)O4)[C@@H](O)[C@](C)(O)CCCCC/C=C/[C@@H]4CC(C)(C)O[C@@]4(O)C[C@H](O2)[C@H]3C)O1 (stereo not given in full)	/	/	/	/	56*
O=C(Nc1nc(-c2ccc(Cl)s2)cs1)c1ccccc1	94*	6	63	-1	1
CC(C)(C)NN=C1CC(c2ccccc2)Oc2ccccc21 (stereo not given)	94*	-8	/	/	/
CCN1CC2C3C(=O)N(C)C(=O)C3[C@](C)(C1=O)N2C(=O)c1ccc(Br)cc1 (stereo not given in full)	1	4	/	/	/
C=C(C)COc1ccc(-c2[nH]ncc2-c2ccc(Br)cc2)c(O)c1	80	-12	50	/	309*
COc1cccc(C2NC(=S)NC3=C2CCc2ccccc23)c1 (stereo not given)	-3	5	-6	/	173*
C[C@H](NC(=O)OC(C)(C)C)C(=O)NN=CC1=Cc2ccccc2OC1	2	3	/	/	/
CCCCOc1c(Br)cc(/C=N/O)cc1OCC	/	/	86	10	0
